About 79,000 compounds went through this panel and 15% of them were active in at least one assay; those are over-represented in the sample as a whole. Values without a mark were called inactive. Active and inactive are the calls of the source. No stated cut-off is given here; in the data, active means growth inhibition above about 70%; inactive means the rest.
What was measured:
[1] = NCI Yeast Anticancer Drug Screen. Data for the rad52 strain (AID 147);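 further: 0% = growth of vehicle-treated control cultures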; conditions: S. cerevisiae rad52 mutant growth inhibition, active compounds read high
In short: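 The repair-mutant yeast strain was incubated with compounds, then growth was read and inhibition derived relative to vehicle.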

[2] = NCI Yeast Anticancer Drug Screen. Data for the wt1 strain (AID 149);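 further: 0% = growth of vehicle-treated wt1 cultures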; conditions: S. cerevisiae wt1 strain (SPY 50644) growth inhibition, active compounds read high
In short: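 wt1 yeast, compound-treated; % growth inhibition vs vehicle control.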

[3] = NCI Yeast Anticancer Drug Screen. Data for the rad50EPP+ strain (AID 151);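 further: 0% = growth of vehicle-treated control cultures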; conditions: S. cerevisiae rad50 mutant strain, active compounds read high
In short: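 Vehicle-normalised growth inhibition; rad50EPP+ yeast strain, altered in DNA damage repair, compound-treated.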

[4] = NCI Yeast Anticancer Drug Screen. Data for the mgt1 strain (AID 153); conditions: S. cerevisiae mgt1 mutant growth inhibition, active compounds read high
In short: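 Vehicle-normalized growth inhibition is determined in mgt1 yeast, a strain selected for a defined alteration in DNA repair or cell cycle control.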

[5] = NCI Yeast Anticancer Drug Screen. Data for the rad50 strain (AID 155);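 further: 0% = growth of vehicle-only cultures of the same strain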; conditions: S. cerevisiae rad50 strain growth inhibition, active compounds read high
In short: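 Genetically altered yeast (DNA repair pathway); compound treatment; growth inhibition vs vehicle ctrl.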

[6] = NCI Yeast Anticancer Drug Screen. Data for the mec2-1 strain (AID 157); conditions: S. cerevisiae mec2-1 strain, active compounds read high
In short: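 Mutant yeast (mec2-1) grown with compound; growth inhibition relative to vehicle control reported.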

[7] = NCI Yeast Anticancer Drug Screen. Data for the rad14 strain (AID 159);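 further: 0% = growth of vehicle-treated control cultures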; conditions: S. cerevisiae rad14 strain growth inhibition, active compounds read high
In short: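 Test compounds were applied to a repair-deficient yeast strain. Its growth was then compared with that of cultures given vehicle alone, and inhibition was expressed relative to those controls.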

[8] = NCI Yeast Anticancer Drug Screen. Data for the sgs1 mgt1 strain (AID 161);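 further: 0% = growth of cultures given vehicle only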; conditions: S. cerevisiae sgs1 mgt1 strain, active compounds read high
In short: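 This yeast growth screen uses a strain with defined DNA-repair lesions; compound-treated growth is compared with vehicle-treated growth.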

[9] = NCI Yeast Anticancer Drug Screen. Data for the CLN2oe strain (AID 163);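 further: 0% = growth of vehicle-only control cultures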; conditions: S. cerevisiae CLN2oe strain, active compounds read high
In short: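 Compounds are applied to yeast harbouring a defined cell-cycle control change; reduced growth compared with vehicle-treated controls gives the value.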

[10] = NCI Yeast Anticancer Drug Screen. Data for the cln2 rad14 strain (AID 165);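 further: 0% = growth equal to vehicle treated cultures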; conditions: S. cerevisiae cln2 rad14 strain, active compounds read high
In short: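 Readout is yeast growth inhibition versus vehicle-treated controls, using a strain with cln2 and rad14 alterations exposed to compound.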

[11] = NCI Yeast Anticancer Drug Screen. Data for the bub3 strain (AID 167); conditions: S. cerevisiae bub3 mutant strain, active compounds read high
In short: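 Yeast carrying a defined mutation is treated with each compound, and growth is compared with that of vehicle-exposed cells to give inhibition.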

[12] = NCI Yeast Anticancer Drug Screen. Data for the wt2 strain (AID 169);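 further: 0% = growth of vehicle-treated yeast cultures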; conditions: S. cerevisiae wt2 strain growth inhibition, active compounds read high
In short: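 Against vehicle-treated controls, the growth of yeast exposed to each compound was compared, and the inhibition was recorded.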

[13] = NCI Yeast Anticancer Drug Screen. Data for the mlh1 strain (AID 171);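 further: 0% = growth of vehicle-treated control cultures of the same strain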; conditions: S. cerevisiae mlh1 strain growth inhibition, active compounds read high
In short: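 Measured: yeast growth. Reference: vehicle-treated controls. Organism: strain with a defined alteration affecting DNA damage repair or cell cycle control, treated with compound.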

[14] = NCI Yeast Anticancer Drug Screen. Data for the sgs1 strain (AID 173);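 further: 0% = growth of vehicle-only control cultures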; conditions: S. cerevisiae sgs1 mutant, active compounds read high
In short: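 Each compound was added to cultures of the altered yeast strain. Growth was recorded, and inhibition was derived by comparison with vehicle controls.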

[15] = NCI Yeast Anticancer Drug Screen. Data for the mlh1 rad18 strain (AID 175); conditions: S. cerevisiae mlh1 rad18 strain growth inhibition, active compounds read high
In short: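 Genetically defined yeast (DNA repair-deficient) exposed to compounds; growth inhibition determined relative to vehicle.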

[16] = NCI Yeast Anticancer Drug Screen. Data for the rad18 strain (AID 177); conditions: S. cerevisiae rad18 mutant growth inhibition, active compounds read high
In short: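 Vehicle-treated cultures served as the baseline for scoring compound-induced growth inhibition in DNA-repair-mutant yeast.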

[17] = at 5.0 µM (retest, dose inferred, filed as 0.5)
[18] = at 50.0 µM (retest, dose inferred, filed as 5.0)

## Cc1ccc2c(ccc(/C=C/c3ccc(O)c4ncccc34)[n+]2C)c1
[1]; at 1.2 µM
  growth inhibition: 17%
[1]; at 3.7 µM
  growth inhibition: 46%
[1]; at 11.0 µM
  growth inhibition: 89% (active)
[1]; at 33.0 µM
  growth inhibition: 94% (active)
[1]; at 100.0 µM
  growth inhibition: 81% (active)
[2]; at 1.2 µM
  growth inhibition: 4%
[2]; at 3.7 µM
  growth inhibition: 30%
[2]; at 11.0 µM
  growth inhibition: 85% (active)
[2]; at 33.0 µM
  growth inhibition: 94% (active)
[2]; at 100.0 µM
  growth inhibition: 81% (active)
[3]; at 1.2 µM
  growth inhibition: 3%
[3]; at 3.7 µM
  growth inhibition: 27%
[3]; at 11.0 µM
  growth inhibition: 60%
[3]; at 33.0 µM
  growth inhibition: 87% (active)
[3]; at 100.0 µM
  growth inhibition: 79% (active)
[4]; at 1.2 µM
  growth inhibition: 8%
[4]; at 3.7 µM
  growth inhibition: 40%
[4]; at 11.0 µM
  growth inhibition: 84% (active)
[4]; at 33.0 µM
  growth inhibition: 95% (active)
[4]; at 100.0 µM
  growth inhibition: 82% (active)
[5]; at 1.2 µM
  growth inhibition: 1%
[5]; at 3.7 µM
  growth inhibition: 41%
[5]; [17]
  growth inhibition: 40%
[5]; at 11.0 µM
  growth inhibition: 88% (active)
[5]; at 33.0 µM
  growth inhibition: 93% (active)
[5]; [18]
  growth inhibition: 93% (active)
[5]; at 100.0 µM
  growth inhibition: 74% (active)
[6]; at 1.2 µM
  growth inhibition: 10%
[6]; at 3.7 µM
  growth inhibition: 37%
[6]; [17]
  growth inhibition: 43%
[6]; at 11.0 µM
  growth inhibition: 89% (active)
[6]; at 33.0 µM
  growth inhibition: 93% (active)
[6]; [18]
  growth inhibition: 94% (active)
[6]; at 100.0 µM
  growth inhibition: 77% (active)
[7]; at 1.2 µM
  growth inhibition: -15%
[7]; at 3.7 µM
  growth inhibition: 37%
[7]; at 11.0 µM
  growth inhibition: 90% (active)
[7]; at 33.0 µM
  growth inhibition: 94% (active)
[7]; at 100.0 µM
  growth inhibition: 77% (active)
[8]; [17]
  growth inhibition: 23%
[8]; [18]
  growth inhibition: 98% (active)
[8]; at 50.0 µM
  growth inhibition: 82% (active)
[9]; at 1.2 µM
  growth inhibition: -6%
[9]; at 3.7 µM
  growth inhibition: 18%
[9]; at 11.0 µM
  growth inhibition: 78% (active)
[9]; at 33.0 µM
  growth inhibition: 90% (active)
[9]; at 100.0 µM
  growth inhibition: 77% (active)
[10]; [17]
  growth inhibition: 17%
[10]; [18]
  growth inhibition: 95% (active)
[10]; at 50.0 µM
  growth inhibition: 84% (active)
[11]; at 1.2 µM
  growth inhibition: 18%
[11]; at 3.7 µM
  growth inhibition: 33%
[11]; [17]
  growth inhibition: 10%
[11]; at 11.0 µM
  growth inhibition: 87% (active)
[11]; at 33.0 µM
  growth inhibition: 91% (active)
[11]; [18]
  growth inhibition: 98% (active)
[11]; at 50.0 µM
  growth inhibition: 84.9% (active)
[11]; at 100.0 µM
  growth inhibition: 74% (active)
[12]; at 1.2 µM
  growth inhibition: -16%
[12]; at 3.7 µM
  growth inhibition: 2%
[12]; at 11.0 µM
  growth inhibition: 53%
[12]; at 33.0 µM
  growth inhibition: 88% (active)
[12]; at 100.0 µM
  growth inhibition: 79% (active)
[13]; at 1.2 µM
  growth inhibition: 15%
[13]; at 3.7 µM
  growth inhibition: 60%
[13]; at 11.0 µM
  growth inhibition: 85% (active)
[13]; at 33.0 µM
  growth inhibition: 95% (active)
[13]; at 100.0 µM
  growth inhibition: 78% (active)
[14]; at 1.2 µM
  growth inhibition: 18%
[14]; at 3.7 µM
  growth inhibition: 45%
[14]; at 11.0 µM
  growth inhibition: 82% (active)
[14]; at 33.0 µM
  growth inhibition: 92% (active)
[14]; at 100.0 µM
  growth inhibition: 78% (active)
[15]; [17]
  growth inhibition: 58%
[15]; [18]
  growth inhibition: 91% (active)
[16]; at 1.2 µM
  growth inhibition: 17%
[16]; at 3.7 µM
  growth inhibition: 31%
[16]; at 11.0 µM
  growth inhibition: 80% (active)
[16]; at 33.0 µM
  growth inhibition: 91% (active)
[16]; at 100.0 µM
  growth inhibition: 63%

Source: PubChem BioAssay (NCI)
